Source: PubChem BioAssay (NCI)
About 83,000 compounds went through this panel and 20% of them were active in at least one assay; those are over-represented in the sample as a whole.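 How to read the values: 0–100, growth inhibition (40 = 60% inhibited); 0, no net growth; -100 to 0, cell death (-40 = 40% of starting cells died; -100 = all dead).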 Active and inactive are the calls of the source. The calls were made as follows: active = growth percent below 10; inactive = the rest.

system: NCI-H522 lung; assay: NCI-60 one-dose screen, 48 h (100 = growth as untreated, 0 = no growth, -100 = all killed); details: 10 µM unless noted

SMILES | growth
c1ccc2c(-c3cnn4cc(-c5ccc(N6CCNCC6)cc5)cnc34)ccnc2c1 | -50% (active)
COc1ccc(C(=O)/C=C/c2ccc(C)cc2)cc1S(N)(=O)=O | 43.1% (inactive)
O=C(OCC(O)(CO)C(=O)NC12CC3CC(CC(C3)C1)C2)c1ccc(Cl)cc1 (centres undefined) | 88.2% (inactive)
O=C(Nc1cccc(Cn2c(=O)[nH]c3ccc(Oc4ncccn4)cc3c2=O)c1)c1cccc(Cl)c1 | 61.5% (inactive)
Cn1ccnc1C(=O)/C=C/c1ccc(C(=O)Nc2ccccc2F)cc1 | 39.7% (inactive)
O=C(Oc1ccccc1)c1cc(O)c(O)c(O)c1 | 53.3% (inactive)
CN(C)CCOc1ccc(/C(=C(/CCCCCCCCCC[P+](c2ccccc2)(c2ccccc2)c2ccccc2)c2ccccc2)c2ccccc2)cc1 | -75.1% (active)
Clc1nc(N2CCC[N+]3(CC2)CC[N+]2(CCCNCC2)CC3)nc(N2CCC[N+]3(CC2)CC[N+]2(CCCNCC2)CC3)n1 (centres undefined) | 94% (inactive)
Clc1ccc(C2=Nn3c(nnc3-c3cc(Cl)cc(Cl)c3Cl)SC2)cc1 | 21.4% (inactive)
COc1ccc(C(=O)/C=C/Nc2cc(-c3ccccc3)nn2-c2ccccc2)cc1 | 82.7% (inactive)
COc1cc(C2=Nc3c(N)nc(N)nc3NC(c3cccc(Nc4ccnc5cc(C(F)(F)F)ccc45)c3)C2)cc(OC)c1OC (centres undefined) | 97.1% (inactive)
CC(=O)O[C@H]1CC[C@@]2(C)C(=CC[C@@H]3[C@@H]2CC[C@]2(C)C(Cl)=C(c4nc5ccc(Cl)cn5c4NC(C)(C)C)C[C@@H]32)C1 | 86.8% (inactive)
COc1ccc(C2=NN3C(C2)c2cc(Br)ccc2OC3c2ccncc2)cc1 (centres undefined) | 60% (inactive)
COc1cc(-c2c(-c3ccccc3)c[nH]c2C(=O)NCCCO)c(OC)c2c1OCO2 | 93.9% (inactive)
CC(C)(C)c1ccc(C(=O)Nc2sc3c(c2C#N)CCC(=O)C3)cc1 | -22.9% (active)
COc1ccc(Nc2nccc(Nc3ccc4[nH]ncc4c3)n2)cc1 | 19.1% (inactive)
COc1ccc(-c2nc(SCCC(C)C)nc(N/N=C(/C)c3ccc(N)cc3)c2C#N)cc1 | 90.6% (inactive)
Nc1cc(-c2ccc(Cl)cc2)nn1-c1nc(-c2ccc(Br)cc2)cs1 | 84.2% (inactive)
FC(F)(F)c1cc(N2CCCCC2)nc(NCCCNc2ccnc3cc(Cl)ccc23)n1 | 47.4% (inactive)
CCOC(=O)C1=C(c2ccccc2)N=C2SC=C(c3cccc([N+](=O)[O-])c3)N2C1c1ccc(O)cc1 (centres undefined) | 93.8% (inactive)
COc1ccccc1-c1nc2ccc3[nH]ncc3c2c2c1CCCC2 | 55% (inactive)
C=C(C)Cn1c(SCC(=O)c2cccs2)nc2sc3c(c2c1=O)CCCC3 | 58.1% (inactive)
COC(=O)c1nc(-c2ccccc2)oc1S(=O)(=O)N1CCN(c2ccc(OC)cc2)CC1 | 48.3% (inactive)
CCN(CC)CCCNc1cc(OC)cc2cccnc12 | 94.7% (inactive)
CC(C)n1nc(-c2ccc3oc(N)nc3c2)c2c(N)ncnc21 | 2.22% (active)

system: A549/ATCC NSCLC; assay: as above; details: 10 µM unless noted

SMILES | growth
Cn1cc(-c2ccc3c(Nc4cccc(NC(=O)Nc5cccc(F)c5)c4)ncnc3c2)cn1 | 28.7% (inactive)
CC(C)(C)n1cc(-c2ccnc(NCCNS(=O)(=O)c3ccc(C(F)(F)F)cc3)c2)c(-c2ccccc2)n1 | 78.2% (inactive)
Cc1nn(C)c2ncnc(Nc3ccccc3Br)c12 | 99.3% (inactive)
COc1ccc(C(=O)C2OC3=C(C(=O)CC(C)(C)C3)C2c2cccc(Oc3ccccc3)c2)cc1 (centres undefined) | 85.7% (inactive)
O=C(Nc1ccc2[nH]ncc2c1)c1csc(Nc2ccccc2)n1 | 40.7% (inactive)
c1ccc(-c2cn3nc(-c4c[nH]c5ccccc45)sc3n2)cc1 | 82.6% (inactive)
COc1cc(OCc2cccc(-c3ccccc3)c2C)cc(OC)c1CN1CCCCC1C(=O)NCCOCCOCCN (centres undefined) | 70.6% (inactive)
COc1cc(OC)cc(C(=O)Nc2cnc(Nc3ccc(N4CCOCC4)nc3)nc2Oc2ccc(C(F)(F)F)cc2)c1 | 35.4% (inactive)
Cc1ccc(-c2nc(C#N)c(S(=O)(=O)n3nc(C)cc3N)o2)cc1 | 99.4% (inactive)
CCN1CCN(CCOc2ccc(CNc3ccc4nc(CCC5CCCCC5)[nH]c4c3)cc2)CC1 | 48.3% (inactive)
COc1ccc(NC(=O)c2ccc(NC3=C(c4ccc(Cl)cc4)C(=O)NC3=O)cc2)cc1 | 71.2% (inactive)
CC(=O)OCCOc1cc(Cl)c(Cl)cc1Cl | 90.8% (inactive)
Oc1ccc(C(c2ccc(O)cc2)c2ccc(Cl)cn2)cc1 | 52.1% (inactive)
CCCS(=O)(=O)Nc1cccc(Nc2ncnc3cc(NC(=O)CCl)ccc23)c1Cl | -5.2% (active)
c1ccc2c(-c3cnn4cc(-c5ccc(N6CCNCC6)cc5)cnc34)ccnc2c1 | -65.4% (active)
COc1ccc(C(=O)/C=C/c2ccc(C)cc2)cc1S(N)(=O)=O | 43.6% (inactive)
O=C(OCC(O)(CO)C(=O)NC12CC3CC(CC(C3)C1)C2)c1ccc(Cl)cc1 (centres undefined) | 91.4% (inactive)
O=C(Nc1cccc(Cn2c(=O)[nH]c3ccc(Oc4ncccn4)cc3c2=O)c1)c1cccc(Cl)c1 | 55.5% (inactive)
Cn1ccnc1C(=O)/C=C/c1ccc(C(=O)Nc2ccccc2F)cc1 | 17.1% (inactive)
O=C(Oc1ccccc1)c1cc(O)c(O)c(O)c1 | 68.9% (inactive)

SMILES | growth
CN(C)CCOc1ccc(/C(=C(/CCCCCCCCCC[P+](c2ccccc2)(c2ccccc2)c2ccccc2)c2ccccc2)c2ccccc2)cc1 | -64.3% (active)
Clc1nc(N2CCC[N+]3(CC2)CC[N+]2(CCCNCC2)CC3)nc(N2CCC[N+]3(CC2)CC[N+]2(CCCNCC2)CC3)n1 (centres undefined) | 86.1% (inactive)
Clc1ccc(C2=Nn3c(nnc3-c3cc(Cl)cc(Cl)c3Cl)SC2)cc1 | 58.2% (inactive)
COc1ccc(C(=O)/C=C/Nc2cc(-c3ccccc3)nn2-c2ccccc2)cc1 | 91.4% (inactive)
COc1cc(C2=Nc3c(N)nc(N)nc3NC(c3cccc(Nc4ccnc5cc(C(F)(F)F)ccc45)c3)C2)cc(OC)c1OC (centres undefined) | 73.6% (inactive)
CC(=O)O[C@H]1CC[C@@]2(C)C(=CC[C@@H]3[C@@H]2CC[C@]2(C)C(Cl)=C(c4nc5ccc(Cl)cn5c4NC(C)(C)C)C[C@@H]32)C1 | 89.5% (inactive)
COc1ccc(C2=NN3C(C2)c2cc(Br)ccc2OC3c2ccncc2)cc1 (centres undefined) | 71.7% (inactive)
COc1cc(-c2c(-c3ccccc3)c[nH]c2C(=O)NCCCO)c(OC)c2c1OCO2 | 103% (inactive)
CC(C)(C)c1ccc(C(=O)Nc2sc3c(c2C#N)CCC(=O)C3)cc1 | 14.4% (inactive)
COc1ccc(Nc2nccc(Nc3ccc4[nH]ncc4c3)n2)cc1 | 24% (inactive)
COc1ccc(-c2nc(SCCC(C)C)nc(N/N=C(/C)c3ccc(N)cc3)c2C#N)cc1 | 98.4% (inactive)
Nc1cc(-c2ccc(Cl)cc2)nn1-c1nc(-c2ccc(Br)cc2)cs1 | 88.1% (inactive)
FC(F)(F)c1cc(N2CCCCC2)nc(NCCCNc2ccnc3cc(Cl)ccc23)n1 | 50.5% (inactive)
CCOC(=O)C1=C(c2ccccc2)N=C2SC=C(c3cccc([N+](=O)[O-])c3)N2C1c1ccc(O)cc1 (centres undefined) | 100% (inactive)
COc1ccccc1-c1nc2ccc3[nH]ncc3c2c2c1CCCC2 | 65.2% (inactive)
C=C(C)Cn1c(SCC(=O)c2cccs2)nc2sc3c(c2c1=O)CCCC3 | 41.1% (inactive)
COC(=O)c1nc(-c2ccccc2)oc1S(=O)(=O)N1CCN(c2ccc(OC)cc2)CC1 | 95.9% (inactive)
CCN(CC)CCCNc1cc(OC)cc2cccnc12 | 108% (inactive)
CC(C)n1nc(-c2ccc3oc(N)nc3c2)c2c(N)ncnc21 | -6.71% (active)
